Data taken from PubChem BioAssay (EPA / NIEHS).
Active and inactive are the calls of the source. How the source made its calls: active means hit-call score of the fitted dose curve at least 0.9, where 1 is the maximum; inactive means score below 0.9.

assay: CEETOX_H295R_DOC_noMTC: CeeTox H295R High-throughput Steroidogenesis Assay for DOC, maximum tolerated concentration (MTC) filtered results only (AID 2283918); details: actives raise or lower the signal
Summary of the method: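 H295R cells prestimulated 48 h with 10 uM forskolin, then exposed 48 h to test chemical (0.1% DMSO final). Medium 11-deoxycorticosterone extracted with MTBE, quantified by HPLC-MS/MS; bidirectional fit versus DMSO, concentrations not MTC-filtered.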

Compound	AC50	outcome
Nc1nc(=S)c2[nH]cnc2[nH]1	35.4 µM (active)	–
O=C(Oc1ccccc1)c1cccc(C(=O)Oc2ccccc2)c1	–	inactive
NC(=Nc1ccccc1)Nc1ccccc1	50 µM (active)	–
C=CCc1ccc(OC)c(OC)c1	–	inactive

assay: CEETOX_H295R_PROG_noMTC: CeeTox H295R High-throughput Steroidogenesis Assay for Progesterone (PROG), maximum tolerated concentration (MTC) filtered results only (AID 2283920); details: actives raise or lower the signal
Summary of the method: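 H295R human adrenal cells were prestimulated 48 h with 10 uM forskolin, then exposed 48 h to test chemical (0.1% DMSO final). Progesterone in medium was quantified by HPLC-MS/MS; bidirectional fitting versus DMSO, concentrations not MTC-filtered.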

Compound	AC50	outcome
Nc1nc(=S)c2[nH]cnc2[nH]1	78.8 µM (active)	–
O=C(Oc1ccccc1)c1cccc(C(=O)Oc2ccccc2)c1	–	inactive
NC(=Nc1ccccc1)Nc1ccccc1	–	inactive

assay: CCTE_Harrill_HTTr_Viability_DMEM_6hr: (Pilot) CCTE's 6-hour Cell Viability Assessment for the High-Throughput Transcriptomics (HTTr) Platform, in MCF-7 cells cultured in DMEM + 10% fetal bovine serum, Harrill Lab (AID 2283973); details: not given
Summary of the method: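 MCF-7 cells in DMEM + 10% FBS, eight-point dilution series, 6 h exposure. Membrane integrity by propidium iodide exclusion with high-content imaging; bidirectional fit versus DMSO.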

Compound	outcome	AC50
CC(C)OC(=O)C(C)(C)Oc1ccc(C(=O)c2ccc(Cl)cc2)cc1	inactive	–
Nc1nc(Cl)nc2c1ncn2[C@H]1C[C@H](O)[C@@H](CO)O1	inactive	–
CCN(CC)CCOc1ccc(C(=C(Cl)c2ccccc2)c2ccccc2)cc1	–	82.4 µM (active)
Cc1c(C)c2c(c(C)c1O)CCC(C)(COc1ccc(CC3SC(=O)NC3=O)cc1)O2 (stereo not given)	inactive	–
COC(=O)[C@H]1[C@H]2C[C@@H]3c4[nH]c5cc(OC)ccc5c4CCN3C[C@H]2C[C@@H](OC(=O)c2cc(OC)c(OC)c(OC)c2)[C@@H]1OC	inactive	–
CC(=O)O[C@]1(C(C)=O)CC[C@H]2[C@@H]3C=C(Cl)C4=CC(=O)[C@@H]5C[C@@H]5[C@]4(C)[C@H]3CC[C@@]21C	inactive	–

assay: CCTE_Harrill_HTTr_Viability_DMEM_12hr: (Pilot) CCTE's 12-hour Cell Viability Assessment for the High-Throughput Transcriptomics (HTTr) Platform, in MCF-7 cells cultured in DMEM + 10% fetal bovine serum, Harrill Lab (AID 2283974); details: not given
Summary of the method: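 MCF-7 cells in DMEM + 10% FBS exposed 12 h to an eight-point dilution series; membrane integrity scored by propidium iodide exclusion with high-content imaging, bidirectional fitting versus DMSO.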

Compound	outcome	AC50
CC(C)OC(=O)C(C)(C)Oc1ccc(C(=O)c2ccc(Cl)cc2)cc1	inactive	–
Nc1nc(Cl)nc2c1ncn2[C@H]1C[C@H](O)[C@@H](CO)O1	inactive	–
CCN(CC)CCOc1ccc(C(=C(Cl)c2ccccc2)c2ccccc2)cc1	–	65.3 µM (active)
Cc1c(C)c2c(c(C)c1O)CCC(C)(COc1ccc(CC3SC(=O)NC3=O)cc1)O2 (stereo not given)	inactive	–
COC(=O)[C@H]1[C@H]2C[C@@H]3c4[nH]c5cc(OC)ccc5c4CCN3C[C@H]2C[C@@H](OC(=O)c2cc(OC)c(OC)c(OC)c2)[C@@H]1OC	inactive	–
CC(=O)O[C@]1(C(C)=O)CC[C@H]2[C@@H]3C=C(Cl)C4=CC(=O)[C@@H]5C[C@@H]5[C@]4(C)[C@H]3CC[C@@]21C	inactive	–

assay: CCTE_Harrill_HTTr_Viability_DMEM_24hr: (Pilot) CCTE's 24-hour Cell Viability Assessment for the High-Throughput Transcriptomics (HTTr) Platform, in MCF-7 cells cultured in DMEM + 10% fetal bovine serum, Harrill Lab (AID 2283975); details: not given
Summary of the method: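 MCF-7 cells in DMEM with 10% FBS exposed for 24 hours to an eight-point dilution series. Membrane integrity by propidium iodide exclusion with high content imaging; bidirectional fit against DMSO.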

Compound	outcome	AC50
CC(C)OC(=O)C(C)(C)Oc1ccc(C(=O)c2ccc(Cl)cc2)cc1	inactive	–
Nc1nc(Cl)nc2c1ncn2[C@H]1C[C@H](O)[C@@H](CO)O1	inactive	–
CCN(CC)CCOc1ccc(C(=C(Cl)c2ccccc2)c2ccccc2)cc1	–	54.8 µM (active)
Cc1c(C)c2c(c(C)c1O)CCC(C)(COc1ccc(CC3SC(=O)NC3=O)cc1)O2 (stereo not given)	inactive	–
COC(=O)[C@H]1[C@H]2C[C@@H]3c4[nH]c5cc(OC)ccc5c4CCN3C[C@H]2C[C@@H](OC(=O)c2cc(OC)c(OC)c(OC)c2)[C@@H]1OC	inactive	–
CC(=O)O[C@]1(C(C)=O)CC[C@H]2[C@@H]3C=C(Cl)C4=CC(=O)[C@@H]5C[C@@H]5[C@]4(C)[C@H]3CC[C@@]21C	inactive	–
